Source: PubChem BioAssay (National Center for Advancing Translational Sciences (NCATS))
ALDH1A1 inh – ALDH1A1 (human) enzyme inhibition | P00352 | Purified ALDH1A1, NADH fluorescence, propionaldehyde substrate | Potency, µM (titrated, usually from 75.3 µM), for the others: at the top dose activity, negative = inhibition, most hits filed as inhibitors | hit rate 7.3% among 220,000 | AID 1030;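 further: potency means the concentration at half of the fitted maximal effect; plate controls were no enzyme wells and a reference inhibitor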
Target sequence (P00352 whole entry, looked up): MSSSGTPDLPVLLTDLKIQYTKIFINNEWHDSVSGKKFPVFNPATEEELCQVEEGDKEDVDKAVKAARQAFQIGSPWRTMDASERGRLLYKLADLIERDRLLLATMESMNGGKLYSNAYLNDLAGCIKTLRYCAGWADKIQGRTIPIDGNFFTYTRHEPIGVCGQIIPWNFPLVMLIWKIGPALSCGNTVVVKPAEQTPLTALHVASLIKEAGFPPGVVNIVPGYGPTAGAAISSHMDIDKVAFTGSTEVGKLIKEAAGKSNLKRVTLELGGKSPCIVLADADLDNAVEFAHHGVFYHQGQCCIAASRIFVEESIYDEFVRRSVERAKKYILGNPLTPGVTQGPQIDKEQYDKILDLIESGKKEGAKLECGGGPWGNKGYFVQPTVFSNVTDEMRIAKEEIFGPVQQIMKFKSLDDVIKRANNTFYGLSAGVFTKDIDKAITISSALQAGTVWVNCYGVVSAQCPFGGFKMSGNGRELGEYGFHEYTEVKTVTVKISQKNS
IMPase cell inh – membrane-permeable compound that blocks inositol monophosphatase | 120,000 tested, under 10 active | CHO-M1 cells, IP1 accumulation, HTRF TR-FRET ratio | inhibition (IP1 accumulation), % at 46.1 µM | P97697; active means well fitted curve in the direction sought with a large enough effect in the signal ratio, not every such curve was filed as active; inconclusive means small, poorly fitted or top-dose-only effect, or a change in a side signal; inactive means no such curve, though single readings can be large or run the other way; the % refers to the signal ratio;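 further: cells stimulated with carbachol in lithium chloride buffer; plate controls were DMSO basal wells for no effect and reference inhibitor wells for full effect; higher means more IMPase inhibition seen as more IP1 and lower FRET ratio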
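Seeded CHO-M1 cells were dosed with compound at up to 46 uM, stimulated with carbachol for 30 min, then lysed in IP-One detection reagents. Higher IP1 lowers the TR-FRET signal.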
HPGD inh – blocks human HPGD enzyme activity. P15428. purified HPGD, NADH fluorescence kinetic, PGE2 substrate. Potency, µM, inactives show top-dose activity change, negative = inhibition, usual class: inhibitors. hit rate 4.3% among 150,000. AID 894; further: potency means the concentration at half of the fitted maximal effect
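NADH formation kinetics: reaction with 30 uM PGE2 and 1 mM NAD+ (final), 20 nM enzyme, Tris-HCl pH 8 with Tween 20, after 15 min compound preincubation at room temperature. Fluorescence change, last versus first of five reads.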
The depositor's hits bear a star. A selection: hits, their analogues and other compounds. The true share with any hit is near 9%. Unless noted, the call rests on the fitted dose curve; in most records, active means well fitted inhibition curve with a large enough effect (not every such curve was filed as active); inconclusive means small, poorly fitted or top-dose-only effect, or another doubt; inactive means no such curve, though single readings can be large or run the other way. Unless noted, on the % scale 0 is the no-effect control and ±100 the full control effect.

Screening Cc1ccc(Cn2c(SCC(=O)N3CC(=O)Nc4ccccc43)nc3ccccc3c2=O)cc1 returned ALDH1A1 inh inconclusive and IMPase cell inh -2.
`COc1cc2c(cc1OC)C(c1ccccc1)N(C(=O)CCl)CC2` (stereo unspecified) gave ALDH1A1 inh inconclusive, IMPase cell inh -4 and HPGD inh -11%.
`COC(=O)c1ccccc1NC(=S)NC(=O)CC(C)C` gave ALDH1A1 inh 11%, IMPase cell inh 6 and HPGD inh -3%.
Screening COc1ccccc1-c1cc(C(F)(F)F)n2ncc(S(=O)(=O)c3ccccc3)c2n1 returned ALDH1A1 inh inconclusive, IMPase cell inh 5 and HPGD inh inconclusive.
COc1ccc(NC(=O)c2cc([N+](=O)[O-])ccc2N2CCCC2)cc1 was read as ALDH1A1 inh 9%.
Cn1c(=O)[nH]c(=O)c2c1nc(N1CCOCC1)n2Cc1ccccc1 was read as IMPase cell inh 1.
Screening COc1ccc(C)cc1NC(=O)C(=O)NCc1ccncc1 returned ALDH1A1 inh 18µM* and IMPase cell inh 1.
Screening COc1cccc(-c2nc(S(=O)(=O)c3ccccc3)c(N3CCC(C)CC3)o2)c1 returned IMPase cell inh 3.
For CC1(C)C(=O)Nc2ccccc2N1C(=O)COc1ncnc2c(Cl)cc(Cl)cc12 the results were ALDH1A1 inh 28µM* and IMPase cell inh -3.
For O=C(CC1C(=O)NCCN1C(=O)Nc1ccccc1)Nc1ccc(F)cc1 (stereo unspecified) the results were ALDH1A1 inh 3%.
`COc1ccc(C/C(C)=N/NS(=O)(=O)c2ccc(Br)cc2)cc1` gave ALDH1A1 inh 2.8µM*.
`CCCS(=O)(=O)c1nnnn1-c1cccc(OC)c1` gave ALDH1A1 inh 1.4µM*, IMPase cell inh 17 and HPGD inh 22µM*.
`Cc1ccc(S(=O)(=O)N(C(=O)c2ccncc2)c2ccc(OC(=O)c3ccncc3)c3ccccc23)cc1` gave ALDH1A1 inh 4µM*, IMPase cell inh 18 and HPGD inh 20µM*.
S=c1[nH]nc(-c2ccco2)n1-c1ccc(Cl)cc1 was read as ALDH1A1 inh -7%.
`COC(=O)CSc1ncnc2c1sc1nc3c(cc12)COC(C)(C)C3` gave ALDH1A1 inh 1.4µM*.
For CCc1cccc(C)c1NC(=O)CN1C(=O)c2cccc3cccc1c23 the results were IMPase cell inh 2.
CC(=O)Nc1ccc(NC(=O)CSc2ccc(-c3cccs3)nn2)cc1 was read as ALDH1A1 inh -12%.
Cc1ccc(CN2CC(C(=O)Nc3cccc(S(=O)(=O)N4CCCCC4)c3)CC2=O)cc1 (stereo unspecified) was read as ALDH1A1 inh -2% and HPGD inh -19%.
`CC1(C)CC(=O)C2=C(C1)Nc1ccccc1NC2c1cccnc1` (stereo unspecified) gave ALDH1A1 inh 10%, IMPase cell inh 5 and HPGD inh -14%.
Screening CCn1cc(C(=O)NCc2ccco2)c(=O)c2cc(S(=O)(=O)N3CCCCCC3)ccc21 returned ALDH1A1 inh 8.9µM*, IMPase cell inh -3 and HPGD inh -24%.
`Cc1ccc(-c2nc3nc(C)cc(N4CCN(c5cc(Cl)ccc5C)CC4)n3n2)cc1` gave IMPase cell inh 16.
For Cc1ccc(C(=O)N2CCN(c3cccc(Cl)c3)CC2)cc1C the results were ALDH1A1 inh inconclusive, IMPase cell inh 6 and HPGD inh -17%.
Screening CCOc1ccc(C2c3c(oc4ccccc4c3=O)C(=O)N2Cc2ccc3c(c2)OCO3)cc1 (stereo unspecified) returned IMPase cell inh 6.
`COc1cc(NS(=O)(=O)c2ccc(NC(=S)NC(=O)c3sc4cc(F)ccc4c3Cl)cc2)nc(OC)n1` gave ALDH1A1 inh 8.9µM*, IMPase cell inh -26 and HPGD inh 16µM*.
For COc1ccc2c(c1)sc(=N)n2CC(=O)Nc1cc(C)cc(C)c1 the results were ALDH1A1 inh -5%.
COc1ccc(C(=O)CCN2CCc3cc(OC)c(OC)cc3C2)cc1 was read as ALDH1A1 inh 0.22µM*.
For Cc1ccc(-c2nnc(SCC(=O)NNC(=O)COc3cccc4ccccc34)n2C)cc1 the results were ALDH1A1 inh 2% and HPGD inh -8%.
Screening COc1cc(C(=O)N/N=C/C2CC=CCC2)cc(OC)c1OC (stereo unspecified) returned ALDH1A1 inh 11µM* and HPGD inh -10%.
`Cc1c(Cl)cccc1NC(=O)CNc1ccccc1F` gave ALDH1A1 inh 10µM* and IMPase cell inh 2.
